Screens from PubChem.
Hits are enriched below; roughly 1.5% of the tested compounds scored in any of these assays.
NALP3 yeast inh: NALP3 inflammasome inhibitors in reconstituted yeast, primary screen, luminescence, uHTS; Yeast reconstituted NLRP3/ASC/caspase-1, beta-gal luminescence, 24 h; inhibition, % at 10 µM; 330,000 compounds, 0.39% hits; AID 2825, 2010;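 active means inhibition of 50% or more; inactive means inhibition below 50%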;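 further: plate controls were induced DMSO wells for no effect and uninduced yeast grown without galactose for full effect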
JMJD2C inh: inhibitors of GASC-1 histone demethylase, primary screen, biochemical, fluorescence, DELFIA europium | Lysine-specific demethylase 4C (Homo sapiens), Q9H3R0 | GST-JMJD2C(1-420) H3K9me3 demethylation | inhibition, % at 2.35 µM | 330,000 compounds, 0.069% hits;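 active means more than half of a compound's replicate wells show inhibition beyond 50%, single wells judged on their own value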;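 further: signal counts dimethyl H3K9 product captured on neutravidin plate; 0% = median of DMSO wells and 100% = 0.3 times that DMSO median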
Target sequence (Q9H3R0 1-420 limits assumed): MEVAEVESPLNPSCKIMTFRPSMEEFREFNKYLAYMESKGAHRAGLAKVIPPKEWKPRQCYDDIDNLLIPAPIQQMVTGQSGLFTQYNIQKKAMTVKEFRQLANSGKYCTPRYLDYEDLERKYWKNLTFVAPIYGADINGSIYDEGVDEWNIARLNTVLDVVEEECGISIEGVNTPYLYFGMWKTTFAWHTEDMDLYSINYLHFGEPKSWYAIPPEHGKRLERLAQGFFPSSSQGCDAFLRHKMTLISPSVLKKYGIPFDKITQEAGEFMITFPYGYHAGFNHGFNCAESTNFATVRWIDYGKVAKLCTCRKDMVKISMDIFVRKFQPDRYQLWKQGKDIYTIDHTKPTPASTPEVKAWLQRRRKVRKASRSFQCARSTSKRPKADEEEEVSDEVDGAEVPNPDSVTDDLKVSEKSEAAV
PolyA inh: polyadenylation inhibitors in yeast reporter cells, primary screen, luminescence, S. cerevisiae | S. cerevisiae SKY197-pL101 polyadenylation reporter, beta-gal luminescence; efflux-impaired pdr1/pdr3 knockout yeast; score 100 = 6 SD above DMSO | activity score, % at 12 µM | 300,000 compounds, 0.02% hits | AID 1875, 2009;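 active means lowest replicate activity score at least 50, where 100 means six control SD above control mean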;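 further: yeast exposed to compound for 9 h at 30 °C; higher score means more reporter readthrough which indicates perturbed polyadenylation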
Efflux pump mplx: inhibitors of Candida efflux pumps in yeast, primary screen, S. cerevisiae, Nile Red, multiplex | S. cerevisiae Candida pump triplex | inhibition, % at 10 µM | 330,000 compounds, 0.44% hits | AID 485275, 2010;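 active means plate passing quality check with inhibition over a set limit, or well fluorescence over plate mean plus 4 SD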;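 further: Nile Red retained in pooled yeast measured as flow cytometry median fluorescence; 0% = buffer negative control and 100% = Enniatin B positive control; higher means more Nile Red kept so more efflux inhibition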
NALP1 inh: NALP1 inflammasome inhibitors in reconstituted yeast, colorimetric, S. cerevisiae, triplicate retest | S. cerevisiae NALP1/ASC/caspase-1 growth, X-gal OD620, 72 h | inhibition, % at 10 µM | 280,000 compounds, 0.61% hits | AID 2071, 2009; in the data active means inhibition mostly above about 24%, no sharp cut-off; inactive means mostly below about 32%
HDAC3 inh: HDAC3 deacetylase inhibitors, primary screen, biochemical, fluorescence, cell-free homogeneous; 320,000 compounds, 0.15% hits; Histone deacetylase 3 (Homo sapiens), O15379; inhibition, % at 8.3 µM; recombinant HDAC3, fluorogenic peptide/trypsin coupled; in the data active means inhibition above about 26%, passing the limit was not always enough
Cmpd fluor yeast: flagged as fluorescent in efflux inhibitor counter-screen; 1,700 compounds, 4% hits; S. cerevisiae AD/pABC3, compound fluorescence, flow cytometry; fluorescence ratio to DMSO, % at 10 µM; shares compounds with Efflux pump mplx;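 active means fluorescence ratio to DMSO above its plate's cutoff, the plate mean ratio plus 5 SD, cut at about 210% in these data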;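 further: unstained yeast with no Nile Red so the signal is compound autofluorescence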
Mdr1 pump inh: inhibitors of Candida albicans Mdr1 efflux, confirmation, flow cytometry, singleplex, Cherry Pick1 set; 1,700 compounds, 1% hits; AID 588518, 2011; shares compounds with Efflux pump mplx; S. cerevisiae AD/CaMDR1, Nile Red efflux; inhibition, % at 10 µM; in the data active means inhibition above about 26%;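 further: 0% = DMSO vehicle and 100% = reference inhibitor; higher means more Nile Red retained so more efflux inhibition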
Cdr2 pump inh: inhibitors of Candida albicans Cdr2 efflux pump, confirmation, S. cerevisiae AD/CaCDR2, flow cytometry, cherry pick 1, singleplex | shares compounds with Efflux pump mplx | Nile Red retention | Nile Red retention ratio vs DMSO, % at 10 µM | 1,700 compounds, 4% hits | AID 588520, 2011; in the data active means Nile Red retention ratio vs DMSO above about 190%;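 further: higher ratio means more blocking of Cdr2 efflux of the dye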
Cdr1 pump inh: inhibitors of Candida albicans Cdr1 efflux pump, confirmation, S. cerevisiae AD/CaCDR1, flow cytometry, cherry pick 1, singleplex; AID 588522, 2011; inhibition, % at 10 µM; Nile Red efflux; shares compounds with Efflux pump mplx; 1,700 compounds, 1% hits;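 active means inhibition above the screen-wide mean plus twice its standard deviation, cut at about 32% in these data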
Active calls of the source: *; / = no result shown; + = active, no number.

SMILES	NALP3 yeast inh	JMJD2C inh	PolyA inh	Efflux pump mplx	NALP1 inh	HDAC3 inh	Cmpd fluor yeast	Mdr1 pump inh	Cdr2 pump inh	Cdr1 pump inh
COc1ccc2sc(-c3ccccc3OC)c(-c3ccc(OCCN4CCOCC4)cc3)c2c1	/	/	/	128.3*	/	/	106.2	89.4*	93.5	100.3*
O=C(Nc1ccc(NC(=O)C2CCCCC2)nc1)c1cccc(F)c1	20.8	-2.9	-4.8	/	12.3	/	/	/	/	/
COc1ccccc1-c1nc(C#N)c(N2CCN(C(c3ccccc3)c3ccccc3)CC2)o1	7.8	2.4	4.1	0.5*	8.3	-2.9	100.2	0.1	116.2	0.0
Cc1nnc(N/N=C/c2cc([N+](=O)[O-])c(N3CCC(C)CC3)cc2N2CCC(C)CC2)n1N	16.0	0.9	-17.4	7.2*	9.3	-8.6	107.2	0.0	107.2	0.0
COc1cc(/C=C/C(=O)c2ccc(O)cc2)ccc1OCC#N	-5.4	-16.5	-9.1	11.4*	15.1	4.3	95.0	-0.4	108.0	0.0
COc1ccc(OC)c(NC(=O)CS(=O)(=O)Cc2ccccc2)c1	8.7	3.4	-6.9	/	39.1	/	/	/	/	/
Cc1cccc(CN2C(=O)N/C(=C/c3cc(C)n(-c4ccccn4)c3C)C2=O)c1	3.6	1.6	-5.4	0.1	22.8	15.2	/	/	/	/
CSCCC(NC(=O)c1ccccc1Cl)C(=O)N(C)Cc1cccs1 (centres undefined)	4.0	-12.5	4.1	5.5*	-3.1	6.9	101.1	0.0	106.3	0.1
COCc1cc(CNC(=O)C2CCC(=O)N(Cc3cccc(OC)c3)C2)[nH]n1 (centres undefined)	15.9	-2.6	-5.4	/	26.0	/	/	/	/	/
CC(C)C(=O)Nc1ccc2nn(-c3ccccc3)nc2c1	30.3	-2.5	-5.7	0.1	15.1	-40.8	/	/	/	/
CCC1CCCCN1C(=O)c1cc2c(=O)n3cccc(C)c3nc2s1 (centres undefined)	25.3	-11.8	-6.5	1.7*	15.7	-3.7	106.8	-0.1	95.4	0.0
Cc1cccc(CN2CCC(Oc3ccc(C(=O)N4CCCCC4)cc3)CC2)c1	28.6	-5.4	0.3	3.2	21.8	1.2	/	/	/	/
Nc1nonc1-n1nnc(C(=O)N/N=C/c2ccc(O)cc2)c1COc1ccc(F)cc1	8.4	1.2	-1.8	-0.1	/	11.3	95.3	-0.3	97.2	-0.1
Cc1ccc(C(=O)Nc2nc(C)c(C(=O)N(C)C)s2)o1	17.4	12.3	14.7	0.1	-2.3	-8.3	/	/	/	/
COc1cc(/C=C2\SC(=Nc3ccccc3OC)NC2=O)ccc1O	9.4	-4.4	-3.1	0.6*	1.3	-4.5	110.0	-0.1	107.2	0.1
CN[C@H](C)C(=O)NC[C@H]1O[C@@H](n2cnc3c(N)ncnc32)[C@H](O)[C@@H]1O	/	/	/	0.3	/	/	/	/	/	/
O=C1CCCN1C(=O)CSc1nnnn1-c1cccc(F)c1	17.2	-8.3	/	-0.2	/	-0.4	/	/	/	/
COc1cccc(-c2sc3ccc(OC)cc3c2-c2ccc(OCCN(C)C)cc2)c1	29.4	2.3	/	187.4*	/	21.2	108.3	0.7	228.3*	0.3
Cc1ccc(NC(=O)C2CCN(S(=O)(=O)c3ccc4c(c3)C(C)(C)C(=O)N4C)CC2)c(C)c1	3.3	-11.2	-6.2	0.1	24.4	0.1	/	/	/	/
Cn1cc(/C=C/c2cc[n+](C)cc2)c2cc(Cl)ccc21	/	-35.1	-4.0	5.9*	17.6	5.5	735.4*	2.9	99.3	2.0
COC(=O)CCCC1=CC2=CC(=O)C(C)(OC(=O)c3cccs3)C(=O)C2=CN1c1ccc(OC)cc1 (centres undefined)	15.0	-4.8	1.5	0.7*	/	6.6	105.8	-0.2	107.2	-0.1
CCCCN1CC(=O)N2[C@H](c3ccc(OC)cc3)[C@@H]3C(=O)N(CC)C(=O)[C@@H]3[C@]2(C)C1=O	10.6	-0.6	12.0	-0.1	20.5	-1.1	/	/	/	/
Cc1ccc(C)c(-n2cc[nH]c2=S)c1	13.1	1.2	19.5	0.1	0.7	2.5	/	/	/	/
C=CCn1c(SCC(=O)Nc2ccc(C(=O)OCC)cc2)nnc1-c1sc(N)nc1C	4.1	9.5	16.3	0.2	6.7	10.6	/	/	/	/
CCCn1nc(C(=O)OCC(=O)Nc2cccc(OC)c2)c2ccccc2c1=O	23.5	0.5	-17.2	0.1	4.8	-1.8	/	/	/	/
SMILES	NALP3 yeast inh	JMJD2C inh	PolyA inh	Efflux pump mplx	NALP1 inh	HDAC3 inh	Cmpd fluor yeast	Mdr1 pump inh	Cdr2 pump inh	Cdr1 pump inh
Cc1ccc(C(=O)COc2ccccc2-c2ccccc2)cc1C	-6.6	7.9	17.3	12.6*	9.5	0.9	99.8	-0.1	91.4	0.5
CCC(Oc1ccc(Br)cc1Cl)C(=O)Nc1nnc(C2CC2)s1 (centres undefined)	31.4	1.2	3.9	-1.6	-2.9	-8.2	/	/	/	/
CCCOc1ccc(C2=CSC3=NCCN23)cc1[N+](=O)[O-]	3.1	2.0	-2.1	0.0	22.8	4.9	/	/	/	/
Cn1cc(/C=C/c2cc[n+](C)cc2)c2cc(F)ccc21	/	-19.6	-15.0	9.5*	1.9	10.6	743.4*	3.4	93.0	4.2
C[C@@H]1CC[C@]2(C(=O)O)CC[C@]3(C)C(=CCC4[C@]56CC[C@@](O)(OC5)C(C)(C)C6CC[C@]43C)C2[C@H]1C (some centres undefined)	20.7	-10.9	/	1.4*	/	12.2	104.5	0.1	204.3*	-0.1
Cc1ccc2c(c1)CCCN2C(=O)C1CCCO1 (centres undefined)	4.0	17.7	-4.7	14.4*	/	-6.4	102.5	-0.2	99.6	0.2
COc1ccc(NC(=O)CSC2CC(=O)N(c3ccc4c(c3)OCCO4)C2=O)cc1 (centres undefined)	7.2	5.5	-1.2	-0.2	16.2	0.7	/	/	/	/
Cc1ccc(-c2csc(=S)n2CC(=O)OCC(=O)NC(C)C(C)C)cc1 (centres undefined)	1.8	6.4	-15.1	0.7*	18.7	0.7	90.7	-0.2	100.7	-0.1
